Screens (PubChem)
Most compounds without a hit are left out; they make up all but 6.1% or so of the library.
D3 antag: blocks the human D3 dopamine receptor; max response, negative = inhibition, %; D3R cells, DiscoveRx beta-arrestin luminescence, antagonist mode; hits give low values; P35462; 2.5% of 360,000 active; AID 652054; in the data active = max response below about -50%; inconclusive = no clear call, values can overlap the other calls; note: % is set by controls: 0 for no effect and ±100 for the full control effect
Target sequence (P35462 whole entry, looked up): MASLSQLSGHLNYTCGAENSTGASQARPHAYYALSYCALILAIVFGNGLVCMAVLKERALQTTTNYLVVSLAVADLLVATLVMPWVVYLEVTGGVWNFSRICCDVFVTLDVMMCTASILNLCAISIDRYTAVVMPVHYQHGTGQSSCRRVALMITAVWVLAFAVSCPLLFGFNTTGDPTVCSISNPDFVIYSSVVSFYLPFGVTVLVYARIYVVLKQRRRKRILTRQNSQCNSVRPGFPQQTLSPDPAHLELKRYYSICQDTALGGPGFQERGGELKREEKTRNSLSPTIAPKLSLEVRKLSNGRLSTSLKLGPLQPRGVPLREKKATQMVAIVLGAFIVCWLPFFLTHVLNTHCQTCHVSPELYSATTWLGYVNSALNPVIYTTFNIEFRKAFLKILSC
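Cells expressing the human receptor were seeded at 1500 cells/well, incubated overnight at 37 degrees C in 5% CO2, then exposed to library compounds with dopamine controls for 90 minutes at 37 degrees C before luminescent detection.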
D1 agonist: agonists of human D1 dopamine receptor; activation, % at 2 µM; AID 504660; HEK293 T-REx D1 cells, calcium flux, agonist mode; 1% of 360,000 active; P21728; in the data active = activation above about 30%; note: 0% is about no effect
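Agonism was scored from calcium flux recorded over 180 s (1 read/s) after pintool compound addition, following a 10-cycle baseline. Cells were inducible force-coupled HEK293 TREx D1, plated overnight at 30 C and loaded with no-wash calcium dye.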
D1 antagonist: antagonists of human D1 dopamine receptor. P21728. HEK293 TREx D1 cells, calcium flux, dopamine EC80; hits give low values. activity change, negative = inhibition, % at 10 µM. 3.2% of 360,000 active. AID 504652; in the data active = activity change below about -30%; note: % is set by controls: 0 for no effect and ±100 for the full control effect
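Inducible Hek293 Trex D1 cells (tetracycline, overnight, 30 C). Calcium dye 30–90 min RT. Antagonist mode: EC80 dopamine added after 180 s compound read.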
DRD3 agonist: activates the human D3 dopamine receptor; P35462; D3R DiscoveRx beta-arrestin cells, luminescence, 90 min; max activation, %; 0.58% of 410,000 active; AID 652048; in the data active = max activation above about 30%; note: 0% is about no effect
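Agonist-mode cell screen: cells plated at 1500/well and incubated overnight at 37 °C, then exposed to library compounds for 90 min at 37 °C. Detection reagent was added for 30–60 min at room temperature, and luminescence was read.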
D1 PAM: enhances dopamine response at the human D1 receptor. P21728. HEK293 TREx D1 cells, calcium flux, dopamine EC20 potentiation. potentiation, % at 10 µM. 0.036% of 360,000 active; in the data active = potentiation above about 30%; note: 0% is about no effect
Active calls of the source: *; u = inconclusive; x = no result shown; ! = not active in a repeat.

SMILES	D3 antag	D1 agonist	D1 antagonist	DRD3 agonist	D1 PAM
COc1cccc(OCC(=O)NNC(=O)C(=O)Nc2ccc(OC)cc2OC)c1	1	1	-25	-2	-2
COc1cccc(C(=O)NC2CCCN(C3Cc4ccccc4C3)C2)c1OC (centres undefined)	-93*	-1	13	-3	-7
CCCOC(=O)CSc1nc(N)c(C#N)c(CC)c1C#N	-11	4	-40*	-5	-5
O=C1C=C(NC(=O)Nc2ccc(Cl)c(Cl)c2)CCC1	-14	13	-54*	-10	-9
CC(C)Cc1[nH]c(=O)c(C#N)c2c1COC(C)(C)C2	5	1	-33*	1	-5
CCOC(=O)Cn1nc(Cc2ccccc2)c2ccccc2c1=O	-17	0	5	-7	4
O=C(Oc1cc(=O)oc2ccccc12)c1ccccc1	-6	0	-16	25	2
O=C(CNC(=S)N(CCCN1CCOCC1)Cc1cccs1)NCc1ccccc1Cl	-58*	4	-4	0	2
Cc1cc(Br)ccc1OCCCCN1CCCCC1	-51*	28	0	-12	-3
COC1CCCN(Cc2cn(C)nc2-c2ccc(Oc3ccccc3)cc2)C1 (centres undefined)	-52*	2	-2	-3	-2
O=S(=O)(NCc1ccccc1Cl)c1ccc(-n2cccn2)cc1	0	9	-31*	0	-3
CC(C)(C)n1ncc2c(=O)n(CC(=O)Nc3ccc(Cl)cc3)cnc21	-54*	0	9	-14	2
CCOC(=O)C(=O)c1csc(NC(=O)CCSc2ccc(C)cc2)n1	-3	4	-79*	-1	-1
COC(=O)CC1Oc2ccc(Cl)cc2-n2cc(-c3ccc(F)cc3)nc21 (centres undefined)	x	2	3	50*	-1
CCN(CC)CCOC(=O)c1ccc(Cl)cc1	-83*	5	-1	-9	0
CN1CCN(c2ccc(NC(=O)CSc3nnnn3-c3ccccc3Cl)cc2)CC1	-13	12	-83*	-8	-10
COc1ccc(-c2cc(C(F)(F)F)c(C#N)c(SCC(=O)Nc3ccccc3C#N)n2)cc1	25	60*	4	-1	1
CCCOc1ccccc1N/C(N)=N/c1nc(C)cc(C)n1	-20	13	-59*	-1	-14
O=[N+]([O-])c1ccc(Sc2cccc[n+]2[O-])c2nonc12	-116*	26	-24	-60	-2
O=C(NC1CCN(Cc2ccccc2)CC1)c1[nH]c(C(F)(F)F)nc1-c1ccccc1	-85*!	x	x	-15	x
CC(C)(C)c1cc(NC(=O)c2ccc(OC3CCCC3)cc2)no1	9	7	-2	35*	-3
CN1CCN(NC(=O)c2cn(-c3ccccc3)nc2-c2cccc(Br)c2)CC1	-11	14	-33*	-6	-10
Brc1ccc(-c2nnc3sc(CN4CCN(c5ccccc5)CC4)cn23)cc1	20	-1	3	0	-5
Cc1ccc(OCCCCN2CCC(C)CC2)cc1	u	5	1	-39	-4
CCC(C)(C)C(=O)Nc1cc([N+](=O)[O-])ccc1Cl	-5	2	-6	1	-7
SMILES	D3 antag	D1 agonist	D1 antagonist	DRD3 agonist	D1 PAM
Cc1cccc(C(=O)Nc2ccc(C(=O)N/N=C/c3ccc(C)o3)cc2)c1	-15	7	-48*	0	-9
CCC1Nc2ncnc(N3CCCCC3)c2N(Cc2ccc(C)cc2)C1=O (centres undefined)	u	x	x	-9	x
CCN1CCCC1CNc1ccc(S(C)(=O)=O)cc1[N+](=O)[O-] (centres undefined)	-54*	1	6	-18	-7
Cc1ccc(C)c2sc(NC(=O)CN3C(=O)CCC3=O)nc12	-28	3	-45*	-6	7
CC1CN(CC(O)COc2ccc(C(C)C)cc2)CC(C)O1 (centres undefined)	-16	3	-11	-3	-5
COc1ccc(C2=C(Nc3ccc(Br)c(C)c3)c3ccccc3C2=O)cc1	x	1	12	1	3
CCN(CC)CCNC(=O)c1cc2c(-c3ccc(Cl)cc3)nn(C)c2s1	u	6	8	-16	0
CN(CC(=O)Nc1cc([N+](=O)[O-])ccc1Cl)Cc1ccc(Br)cc1	-85*	2	1	-15	-3
CCOc1ccc(C(=O)N2CCN(Cc3ccccc3)CC2)cc1	u	2	-6	-19	-3
CCOc1ccccc1C(=O)NC1CCN(CC(=O)Nc2cc(OC)ccc2OC)CC1	7	0	-31*	-7	-11
COc1cccc(NC(=O)CSc2nnc(-c3cccs3)o2)c1	x	2	8	7	5
CCN1C(=O)/C(=C\N2CCN(c3ccc(F)cc3)CC2)SC1=S	58	2	-3	34*	-5
COc1ccc(C(=O)NC(C)Cc2c[nH]c3ccccc23)cc1 (centres undefined)	30	x	x	-9	x
COc1ccc(-n2cc(C(=O)c3cc(Cl)ccc3O)cc(C#N)c2=O)cc1	-22	20	-35*	-11	-10
Cc1nnsc1NC(=O)OCc1ccc(Cl)cc1Cl	18	13	-33*	2	-7
Cc1cc(-n2c(C)c3c(C)nnc(C)c3c2C)ccc1N	7	2	-5	27	-2
CC1CCCCN1S(=O)(=O)c1ccc2c(c1)oc(=O)n2CC(=O)Nc1ccc(Cl)cc1 (centres undefined)	x	5	-20	0	1
Cc1ccc(NC(=O)CN2CCC(C(=O)c3ccc(F)cc3)CC2)cc1	-69*	0	-11	-10	-8
O=C(/C=C/c1ccccc1)c1ccccc1	-11	3	-5	-15	5
Cc1ccc(CNS(=O)(=O)c2cnc(N)nc2)cc1	x	2	2	6	-6
Cc1ccc(C)c(-n2sc3ccc(F)cc3c2=O)c1	-81*	11	-8	-1	-2
CC(=O)Nc1ccc(S(=O)(=O)NC2C3(C)CCC(C3)C2(C)C)cc1 (centres undefined)	6	7	3	0	2
Cc1c(N=C2C=CC(=O)c3ccccc32)c(=O)n(-c2ccccc2)n1C	-55*	0	3	-11	0
CC1CCN(S(=O)(=O)c2ccc3c(c2)N(CC(=O)NCCCN2CCCC(C)C2)C(=O)CO3)CC1 (centres undefined)	-89*	2	0	-18	1
NC(=O)c1ccc(NC(=O)COC(=O)CCC(=O)c2ccc(Cl)cc2)cc1	10	2	-31*	0	-7
O=C(NCCCN1CCCCC1)c1ccc2c(=O)n(CCc3ccccc3)c(=O)[nH]c2c1	2	1	-46*	-10	-8
